Measured values from PubChem BioAssay (EPA / NIEHS).
Where “and” joins values, the source holds several entries; their conditions need not be identical. Equal entries are not always repeated. More than one record can exist for a structure, and the calls need not agree. Calls of active or inactive are those of the source. How the source made its calls: active means hit-call score of the fitted dose curve at least 0.9, where 1 is the maximum; inactive means score below 0.9.

Assays:
[1] = read-out: Interleukin-8 (IL8), CXCL8 (gene 3576); experiment: BSK_MyoF_IL8: BioMAP Diversity Plus: MyoF Assay for Interleukin-8 (IL8) Biomarker Activity (AID 2284261); settings: primary human lung fibroblasts
Method in brief: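 DMSO-normalised, upward-fitted IL-8 ELISA signal; human lung fibroblasts, 24 h chemical treatment.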

Decorin, DCN (gene 1634) = experiment: BSK_MyoF_Decorin: BioMAP Diversity Plus: MyoF Assay for Decorin Biomarker Activity (AID 2284265); settings: primary human lung fibroblasts
Method in brief: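 In this multiplexed fibroblast system, secreted or surface decorin is detected by ELISA one day after dosing, with increases scored against the DMSO vehicle.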

[2] = BSK_MyoF_SRB: Viability Assessment in the BioMAP Diversity Plus: MyoF Assay (AID 2284267); settings: primary human lung fibroblasts;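 further: total protein by SRB absorbance in parallel cultures as cytotoxicity measure; cells assessed 24 h after compound addition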
Method in brief: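 Human lung fibroblasts, 24 h after chemical dosing; total protein measured by 0.1% sulforhodamine B staining after 10% TCA fixation, read at 560 nm, fitted relative to DMSO baseline.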

[3] = read-out: Matrix Metallopeptidase 1 (MMP1), MMP1 (gene 4312); experiment: BSK_MyoF_MMP1: BioMAP Diversity Plus: MyoF Assay for Matrix Metallopeptidase 1 (MMP1) Biomarker Activity (AID 2284268); settings: primary human lung fibroblasts
Method in brief: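 Fibroblasts from human lung receive compound for 24 h before ELISA quantitation of MMP1. DMSO serves as baseline, and the endpoint is fitted for signal gain.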

[4] = read-out: Eotaxin 3, CCL26 (gene 10344); experiment: BSK_BF4T_Eotaxin3: BioMAP Diversity Plus: BF4T Assay for Eotaxin 3 Biomarker Activity (AID 2284258); settings: primary human bronchial epithelial cells with fibroblasts
Method in brief: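 Co-culture of human bronchial epithelial cells and dermal fibroblasts, exposed to chemicals for 24 h versus DMSO. Eotaxin-3 quantified by ELISA; cytotoxicity checked in parallel cultures by sulforhodamine B total-protein staining.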

[5] = read-out: Monocyte Chemoattractant Protein-1 (MCP1), CCL2 (gene 6347); experiment: BSK_BF4T_MCP1: BioMAP Diversity Plus: BF4T Assay for Monocyte Chemoattractant Protein-1 (MCP1) Biomarker Activity (AID 2284259); settings: primary human bronchial epithelial cells with fibroblasts
Method in brief: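 Co-culture of bronchial epithelial cells and dermal fibroblasts dosed with chemical; MCP-1 measured by ELISA 24 h later. Activity fitted in positive direction versus DMSO; cytotoxicity checked by SRB staining in parallel cultures.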

[6] = read-out: Intercellular Adhesion Molecule 1 (ICAM1), ICAM1 (gene 3383); experiment: BSK_BF4T_ICAM1: BioMAP Diversity Plus: BF4T Assay for Intercellular Adhesion Molecule 1 (ICAM1) Biomarker Activity (AID 2284260); settings: primary human bronchial epithelial cells with fibroblasts
Method in brief: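 Co-culture of human bronchial epithelial cells and dermal fibroblasts exposed 24 h to chemical; cell-surface ICAM-1 quantified by ELISA. Parallel SRB total-protein staining assessed cytotoxicity; activity fitted relative to DMSO.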

[7] = read-out: Interleukin-1 alpha (IL1a), IL1A (gene 3552); experiment: BSK_BF4T_IL1a: BioMAP Diversity Plus: BF4T Assay for Interleukin-1 alpha (IL1a) Biomarker Activity (AID 2284264); settings: primary human bronchial epithelial cells with fibroblasts
Method in brief: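 Human bronchial epithelial cells co-cultured with dermal fibroblasts, dosed and read at 24 h. Secreted/surface IL-1α quantified by ELISA; gain-of-signal fitted relative to DMSO baseline. Parallel SRB total-protein staining tracked cytotoxicity.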

[8] = read-out: Matrix Metallopeptidase 1 (MMP1), MMP1 (gene 4312); experiment: BSK_BF4T_MMP1: BioMAP Diversity Plus: BF4T Assay for Matrix Metallopeptidase 1 (MMP1) Biomarker Activity (AID 2284270); settings: primary human bronchial epithelial cells with fibroblasts
Method in brief: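 Co-culture of human bronchial epithelial cells and dermal fibroblasts; MMP-1 levels measured by ELISA 24 hours after chemical dosing, relative to DMSO. Cytotoxicity checked in parallel cultures by SRB total-protein staining.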

[9] = read-out: Matrix Metallopeptidase 3 (MMP3), MMP3 (gene 4314); experiment: BSK_BF4T_MMP3: BioMAP Diversity Plus: BF4T Assay for Matrix Metallopeptidase 3 (MMP3) Biomarker Activity (AID 2284271); settings: primary human bronchial epithelial cells with fibroblasts
Method in brief: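 Co-culture of human bronchial epithelial cells and dermal fibroblasts dosed 24 h; MMP-3 measured by ELISA, positive-direction fit versus DMSO. Cytotoxicity tracked by SRB total-protein staining (560 nm) in parallel cultures.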

Measured: AC50

O=S1(=O)OCC2C(CO1)C1(Cl)C(Cl)=C(Cl)C2(Cl)C1(Cl)Cl (configuration not stated)
inactive: [1] | Decorin, DCN (gene 1634) | [2] | [3]

OCC(F)(F)OC(F)(F)C(F)(F)OC(F)(F)CO
inactive: all assays above

FC(F)(F)C(F)(C(F)(F)F)C(F)(F)C(F)(F)CC1CO1 (configuration not stated)
inactive: all assays above

O=C(O)C(F)(F)OC(F)(F)C(F)(F)OC(F)(F)F
inactive: all assays above

CCOP(=S)(OCC)SCSc1ccc(Cl)cc1
active: [3] 30.1 µM
inactive: [1] | Decorin, DCN (gene 1634) | [2]

C=CC(=O)OCC(CC)(COC(=O)C=C)COC(=O)C=C
active: [1] 5.17 µM | Decorin, DCN (gene 1634) 3.09 µM | [2] 2.91 µM | [3] 3.88 µM

O=C(O)C=CC(F)(C(F)(F)F)C(F)(F)F
inactive: all assays above

CCOP(=S)(S)OCC
inactive: [1] | Decorin, DCN (gene 1634) | [2] | [3]

O=C(O)C(F)(OC(F)(F)C(F)(F)C(F)(F)F)C(F)(F)F (configuration not stated)
inactive: all assays above

OCC(F)(F)OC(F)(F)C(F)(F)OC(F)(F)C(F)(F)OC(F)(F)F
active: [4] 49.2 µM | [5] 44.8 µM and 22.6 µM | [2] 21.9 µM and 21.6 µM | [3] 19.9 µM and 18.3 µM
inactive: [4] | [6] | [1] | [7] | Decorin, DCN (gene 1634) | [8] | [9]

CCCCOCCOP(=O)(OCCOCCCC)OCCOCCCC
inactive: [1] | Decorin, DCN (gene 1634) | [2] | [3]

CC(C)Nc1ccc(Nc2ccccc2)cc1
active: [2] 20 µM
inactive: [1] | Decorin, DCN (gene 1634) | [3]

CCOP(=S)(NC(C)C)Oc1ccccc1C(=O)OC(C)C (configuration not stated)
inactive: [1] | Decorin, DCN (gene 1634) | [2] | [3]

O=C(O)C(F)(F)C(F)(F)C(=O)O
inactive: all assays above

OCC(F)(F)OC(F)(F)C(F)(F)OC(F)(F)C(F)(F)OC(F)(F)CO
inactive: [4] | [6] | [1] | [7] | Decorin, DCN (gene 1634) | [2] | [3] | [8] | [9]
active: [5] 17.9 µM and 22.2 µM | [6] 26.9 µM

O=P(OCC(Br)CBr)(OCC(Br)CBr)OCC(Br)CBr (configuration not stated)
inactive: [1] | Decorin, DCN (gene 1634) | [2]
active: [3] 25.9 µM

N#Cc1cc([N+](=O)[O-])ccc1N
inactive: [1] | Decorin, DCN (gene 1634) | [2] | [3]

O=S(=O)(F)C(F)(F)C(F)(F)C(F)(F)C(F)(F)C(F)(F)C(F)(F)C(F)(F)C(F)(F)F
inactive: all assays above

COP(=O)(O)OC
inactive: [1] | Decorin, DCN (gene 1634) | [2] | [3]

C=CC(=O)OCC(F)(F)C(F)F
inactive: [4] | [5] | [1] | [7] | Decorin, DCN (gene 1634) | [2] | [3] | [8] | [9]
active: [6] 13.9 µM and 22.8 µM | [2] 41.2 µM | [3] 44 µM

O=c1ssc(Cl)c1Cl
inactive: [1]
active: Decorin, DCN (gene 1634) 9.67 µM | [2] 5.58 µM | [3] 20 µM

CCCCC(CC)COP(=O)(Oc1ccccc1)Oc1ccccc1 (configuration not stated)
active: [1] 0.145 µM | Decorin, DCN (gene 1634) 5.87 µM | [2] 8.43 µM | [3] 5.32 µM

COC(=O)C(F)(F)C(F)(F)OC(F)(C(F)(F)F)C(F)(F)OC(F)=C(F)F (configuration not stated)
inactive: [4] | [5] | [6] | [1] | [7] | Decorin, DCN (gene 1634) | [2] | [3] | [8] | [9]
active: [5] 5.24 µM | [1] 1.29 µM

Cc1c([N+](=O)[O-])cc2c(c1[N+](=O)[O-])C(C)(C)CC2(C)C
active: [3] 4.01 µM
inactive: [1] | Decorin, DCN (gene 1634) | [2]

CC(O)C(F)(F)C(F)(F)F (configuration not stated)
inactive: all assays above

COP(N)(=S)OC
inactive: [1] | Decorin, DCN (gene 1634) | [2] | [3]

Nc1ccc([N+](=O)[O-])cc1Cl
inactive: [1] | Decorin, DCN (gene 1634) | [2] | [3]

CCOP(=S)(OCC)SCn1nnc2ccccc2c1=O
inactive: [1] | Decorin, DCN (gene 1634) | [2] | [3]

CC(C)(C)c1ccccc1OP(=O)(Oc1ccccc1)Oc1ccccc1
inactive: [1] | Decorin, DCN (gene 1634)
active: [2] 20 µM | [3] 5.26 µM

CC(Cl)CN(C)C (configuration not stated)
inactive: [1] | Decorin, DCN (gene 1634) | [2] | [3]

CCOP(=S)(OCC)SCS(=O)(=O)CC
inactive: [1] | Decorin, DCN (gene 1634) | [2] | [3]

NC(=O)C(F)(F)C(F)(F)F
inactive: all assays above

N#Cc1c(-c2ccc(Cl)cc2)[nH]c(C(F)(F)F)c1Br
active: [1] 0.17 µM | [2] 0.802 µM
inactive: Decorin, DCN (gene 1634) | [3]

Cc1ccc2c(c1N)C(=O)c1ccccc1C2=O
inactive: [1] | Decorin, DCN (gene 1634) | [2] | [3]

CCCCC(CC)COC(=O)c1c(Br)c(Br)c(Br)c(Br)c1C(=O)OCC(CC)CCCC (configuration not stated)
inactive: [1] | Decorin, DCN (gene 1634) | [2] | [3]

c1ccc2c(c1)sc1ccccc12
inactive: [1] | Decorin, DCN (gene 1634) | [2] | [3]

O=C(O)C(F)(F)OC(F)(F)C(F)(F)OC(F)(F)C(=O)O
inactive: all assays above

ClC(Cl)=C(c1ccc(Cl)cc1)c1ccccc1Cl
active: [1] 9.75 µM | Decorin, DCN (gene 1634) 9.47 µM | [2] 6.71 µM | [3] 9.59 µM
